Screening data: PubChem BioAssay, National Center for Advancing Translational Sciences (NCATS)
Compounds with a hit are over-represented: about 3% of the library has one in this group of screens.
USP1-UAF1 inh: inhibitors of human USP1/UAF1 deubiquitinase; O94782; recombinant USP1/UAF1, Ub-Rhodamine cleavage fluorescence; Potency, µM (highest dose often 57.1 µM), for inactives: top-dose activity change, negative = inhibition, usual class: inhibitors; actives 0.23% (n = 390,000); note: % is set by controls: 0 for no effect and ±100 for the full control effect; nearly all actives have a fitted effect of over 60% in size
Target sequence (O94782 whole entry, looked up): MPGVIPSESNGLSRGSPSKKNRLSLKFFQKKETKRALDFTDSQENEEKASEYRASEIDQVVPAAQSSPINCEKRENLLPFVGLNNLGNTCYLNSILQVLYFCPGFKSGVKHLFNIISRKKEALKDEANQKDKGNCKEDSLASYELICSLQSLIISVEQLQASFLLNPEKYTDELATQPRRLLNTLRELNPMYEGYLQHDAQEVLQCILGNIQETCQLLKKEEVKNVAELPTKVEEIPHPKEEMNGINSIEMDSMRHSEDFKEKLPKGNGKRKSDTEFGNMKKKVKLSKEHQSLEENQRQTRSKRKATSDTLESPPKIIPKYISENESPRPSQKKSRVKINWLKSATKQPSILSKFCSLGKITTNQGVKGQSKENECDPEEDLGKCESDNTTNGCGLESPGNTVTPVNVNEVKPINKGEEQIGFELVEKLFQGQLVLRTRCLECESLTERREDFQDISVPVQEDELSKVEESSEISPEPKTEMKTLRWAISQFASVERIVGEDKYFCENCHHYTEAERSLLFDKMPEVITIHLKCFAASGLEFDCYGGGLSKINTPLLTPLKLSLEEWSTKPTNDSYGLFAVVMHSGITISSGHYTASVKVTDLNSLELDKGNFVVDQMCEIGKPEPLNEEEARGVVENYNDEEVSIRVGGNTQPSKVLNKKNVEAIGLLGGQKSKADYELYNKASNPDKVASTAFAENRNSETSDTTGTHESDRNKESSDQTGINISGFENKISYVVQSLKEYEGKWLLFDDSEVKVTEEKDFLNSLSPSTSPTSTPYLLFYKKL
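1 nM enzyme complex + cpd, 15 min RT; start with Ub-Rho 150nM final; kinetic fluorescence ex 480/em 540, 6 reads q60 s. Buffer 50mM HEPES pH 7.8, 0.5mM EDTA, 0.1 mg/ml BSA, 1mM TCEP, 0.01% Tween-20.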
VDR inhibitor: blocks the human vitamin D receptor; P11473; VDR-SRC2-3 peptide fluorescence polarization, 2 h; Potency, µM, without a hit: max response, negative = inhibition, most hits filed as inhibitors; actives 0.93% (n = 400,000); note: % is set by controls: 0 for no effect and ±100 for the full control effect
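Inhibition of the VDR/SRC2-3 peptide interaction is quantified by fluorescence polarization. Compounds (23 nl, pintool) incubate with the reagents for 2 hours at ambient room temperature.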
GCN5L2 inh: blocks human GCN5L2 histone acetyltransferase. Potency, µM (titrated, usually from 58.9 µM), for the others: at the top dose activity change, negative = inhibition, hits mostly inhibitors. Q92830. actives 0.21% (n = 390,000). GCN5L2 HAT assay, ThioGlo1 CoA-SH fluorescence; note: % is set by controls: 0 for no effect and ±100 for the full control effect
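GCN5L2 (20nM final) in 50mM HEPES, 0.1mM EDTA pH 7.5, 0.01% Tween-20 was preincubated 15 min at room temperature with compound, then given ThioGlo1 (50uM), H3(1-25) peptide (75uM) and acetyl-CoA (70uM); CoA-thiol fluorescence (Ex340/Em540) was read at 0 and 20 min.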
PTAP TSG101 blk: blocks PTAP/TSG101 interaction to inhibit HIV-1 budding. Fluorescence polarization, FITC-PTAP peptide / Tsg101 binding. Q99816. 340,000 tested, under 10 active. Potency, µM (top dose mostly 115 µM), inactives show at the top dose activity change, negative = inhibition, hits mostly inhibitors; active = well fitted inhibition curve with a large enough effect in the main read-out, with a control signal flat, not every such curve was filed as active; inconclusive = small, poorly fitted or top-dose-only effect, or effect the other way, or a change in a side signal; inactive = no such curve, though single readings can be large or run the other way; note: % of control where 0% means no effect
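FP read-out: FITC-PTAP peptide, 50 nM final, binding Tsg101 binding domain, 10 uM final; 20 min, r.t.; 10 mM HEPES pH 7.5, 0.15 M NaCl, 0.01% Tween 20, 3 mM EDTA, 0.1 mM TCEP.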
PLK1 PBD block: inhibitors of human PLK1 polo-box domain binding. actives 2.8% (n = 360,000). Plk1 PBD binding of FITC phosphopeptide, fluorescence polarization. P53350. Potency, µM, without a hit: max response, negative = inhibition, hits mostly inhibitors; note: series mostly up to about 57 µM; % is set by controls: 0 for no effect and ±100 for the full control effect; nearly all actives have a fitted effect of over 65% in size
* = called active by the depositor; ? = inconclusive; . = no result shown. Unless noted, calls come from the whole dose curve; as a rule, active = well fitted curve in the direction sought with a large enough effect; inconclusive = small, poorly fitted or top-dose-only effect, or another doubt; inactive = no such curve, though single readings can be large; an effect the other way counts as inactive or inconclusive. Potency is the fitted concentration of half-maximal effect.

SMILES | USP1-UAF1 inh | VDR inhibitor | GCN5L2 inh | PTAP TSG101 blk | PLK1 PBD block
COc1ccc(/C=C/C(=O)c2cc(O)ccc2O)cc1 | . | 7.9µM* | -12% | . | .
Cc1cc(C(=O)NNC(=S)NCc2ccco2)n(C)n1 | -5% | ? | -5% | -1% | 21µM*
CCC(/C=C/C(C)C1CCC2C3CCC4=CC(=O)CC[C@@]4(C)C3CC[C@@]12C)C(C)C (stereo partly specified) | . | -8% | -5% | . | .
CSCCC(NS(=O)(=O)c1ccc2c(c1)oc(=O)n2C)C(=O)N1CCN(c2cccc(Cl)c2)CC1 (stereo unspecified) | -22% | 7% | -3% | . | .
COc1ccc(C2CC(=O)c3cc(-c4nc(-c5ccc(C)cc5)cs4)c(=O)[nH]c3C2)cc1 (stereo unspecified) | -9% | 6% | -4% | . | .
COc1cccc(-c2nnc(-c3ccco3)o2)c1 | 1% | ? | 1% | -3% | 30µM*
COc1cccc(C(=S)N2CCCC2)c1OC | -14% | ? | -11% | -3% | 24µM*
COc1ccc(S(=O)(=O)Cc2ccc(C(=O)O)o2)cc1 | -12% | 20% | -3% | -3% | -1%
COc1cccc(CNC(=O)[C@H](C)NC(=O)C2CCN(S(=O)(=O)c3ccccc3)CC2)c1 | -20% | ? | 0% | 0% | 27µM*
Cc1ccc(C)n1-c1nc(=S)[nH][nH]1 | 3% | 32µM* | 18µM* | . | 24µM*
COc1ccc2c(c1)O[C@@H](c1cccc(C(F)(F)F)c1)[C@H](OC(=O)NS(=O)(=O)c1ccc(C)cc1)C2=O | . | 7% | . | . | .
CC1(c2ccc(Cl)cc2Cl)OCC(Cn2ccnc2)O1 (stereo unspecified) | 3% | -1% | -2% | 2% | 30µM*
CCOC(=O)c1c(NC(=O)C2C3C=CC(C3)C2C(=O)O)sc2c1CC(C)CC2 (stereo unspecified) | -28% | -17% | 1% | -2% | -16%
O=C(O)C1CCN(C(=O)c2ccccc2Cl)CC1 | -15% | 2% | 1% | -5% | -3%
COc1ccc(N2CCN(CCCNC(=O)C3CCC(CNc4nc(=S)[nH]c5ccccc45)CC3)CC2)cc1 (stereo unspecified) | -19% | 11% | -1% | -1% | -9%
Cc1cc(CNC(=O)[C@]2(C(F)(F)F)C[C@H](CCC3CCCCC3)CCCO2)nn1C | . | -18% | . | . | .
OC1CN=C2CCCc3c2n(c2ccc(Cl)cc32)C1 (stereo unspecified) | -13% | -9% | 1% | -10% | -29%
COc1cc(C(=S)N2CCOCC2)ccc1OS(=O)(=O)c1ccccc1[N+](=O)[O-] | ? | -20% | -1% | -4% | 15µM*
Cn1nc([N+](=O)[O-])nc1Sc1nnc(-c2ccccc2)o1 | -5% | -9% | 1% | -1% | -7%
CCCN1CCCc2cc(CN)ccc21 | 16µM* | 28µM* | -8% | ? | 19µM*
COCCCNC(=S)Nc1cccc2ncccc12 | -10% | -18% | 1% | -3% | 27µM*
CCCc1c(OCC(O)COc2ccc3c(=O)cc(C(=O)O)oc3c2CCC)ccc(C(C)=O)c1O (stereo unspecified) | . | 45µM* | ? | . | .
O=C(Nc1ccc(S(=O)(=O)N2CCOCC2)cc1)c1ccc(Cl)c([N+](=O)[O-])c1 | -17% | -17% | . | -3% | 27µM*
COC(=O)c1cc(NC(=O)c2cccs2)ccc1N1CCOCC1 | -4% | ? | -10% | 0% | 27µM*
CCC1Sc2ccc(S(=O)(=O)CCC(=O)N3CCc4ccccc43)cc2NC1=O (stereo unspecified) | -10% | -14% | -2% | -1% | -19%
SMILES | USP1-UAF1 inh | VDR inhibitor | GCN5L2 inh | PTAP TSG101 blk | PLK1 PBD block
N#CC1=C(N)Oc2n[nH]c(-c3cccs3)c2C1c1cccnc1 (stereo unspecified) | -18% | 15% | 1% | -4% | -9%
O=C(O)C(S)C(S)C(=O)O (stereo unspecified) | 6% | ? | . | 1% | 8.4µM*
O=C(COc1ccccc1)Nc1ccccc1Oc1ccccc1 | -11% | -3% | -6% | -2% | 3%
CCOC(=O)CSc1nc(C2CC2)cc(-c2ccc(Cl)cc2)c1C#N | -21% | -14% | -19% | 1% | 24µM*
O=[N+]([O-])c1ccccc1/C=C/c1ccc2ccccc2n1 | -26% | 0% | 1% | 4% | 27µM*
Cc1cccc(C(=O)Oc2c(Br)cc(Br)cc2/C=N/NC(=O)c2ccncc2)c1 | -8% | ? | 1% | 1% | 30µM*
O=C(Cc1cccs1)NC1CC(=O)N(c2cccc(F)c2)C1 (stereo unspecified) | -4% | 15% | -5% | . | .
COCc1nnc(NS(=O)(=O)c2ccc(Cl)cc2)s1 | -18% | 8% | -19% | -3% | -5%
COc1cc2nc(C)sc2cc1SC | -22% | ? | -6% | -7% | 24µM*
Cn1nc(CC(=O)Nc2ccc3c(c2)OCCO3)c2ccccc2c1=O | -8% | -3% | -4% | -1% | -4%
Cc1ccccc1CNC(=O)c1ccccc1N | -10% | 11% | 2% | 0% | -3%
CC(=O)Oc1c(C)cc(O)c2ccccc12 | . | . | -11% | . | .
COc1cccc(Cn2c(=O)n(-c3ccc(Br)cc3F)c(=O)c3sc4ccccc4c32)c1 | ? | ? | -2% | . | .
Cc1ccccc1NC(=O)C(=Cc1ccc(C(=O)O)cc1)C(=O)Nc1ccccc1C | -4% | -19% | -6% | -1% | -6%
COc1ccc(N2CCN(C(=O)c3ccccc3F)CC2)c([N+](=O)[O-])c1 | -18% | ? | -7% | -1% | 8.4µM*
Cc1cccc(NC(=O)Nc2c(C)n(C)n(-c3ccccc3)c2=O)c1 | -10% | ? | 10% | -6% | 24µM*
Cc1ccc(-n2nnc(-c3nccs3)n2)cc1 | -24% | -6% | -2% | . | 4%
Cc1oc2ncn(CC(C)C)c(=O)c2c1C(=O)NCCCN(Cc1ccccc1)C(C)C | 4% | 22% | 12% | . | .
Cc1cccn2c(=O)c(/C=C(\C#N)C(=O)NC3CCS(=O)(=O)C3)c(Oc3ccc(F)cc3)nc12 (stereo unspecified) | -26% | 20µM* | -3% | -8% | -23%
COc1ccc(S(=O)(=O)Nc2nnc(C(C)(C)C)s2)cc1 | 0% | ? | -3% | -5% | 7.5µM*
Cc1cc(C)cc(NC(=O)C(=O)NCC(c2cccnc2)N2CCc3ccccc32)c1 (stereo unspecified) | -25% | 1% | -3% | . | .
S=C(NCC1CCCO1)Nc1ccc(Cl)c(Cl)c1 (stereo unspecified) | -15% | ? | -5% | 0% | 12µM*
CCc1c(C)sc(NC(=O)C2CCCCC2C(=O)O)c1C(N)=O (stereo unspecified) | -3% | 79µM* | -26% | -5% | ?
